Where “and” joins values, the source holds several entries; their conditions need not be identical. Equal values may be shown once. In all, about 5,500 compounds went through this assay and about 2,000 (36%) were called active. Not shown: some 18% with an inconclusive outcome. Cut-off read from the data, not from the text of the source: active = normalized growth mostly below about 0.91 (no sharp cut-off); inconclusive = no clear call, values can overlap the other calls; inactive = mostly above about 0.92. Some of the results follow.
Experiment: chemical genetic growth profiling, strain panel (AID 1159580);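 note: tested at 20 µM; growth read once vehicle control cultures reached saturation at 30 °C; 1 = growth at the plate median or of vehicle wells; lower values mean less growth of the strain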
Settings: S. cerevisiae deletion strains, growth OD

Measured: normalized growth

NCCCC[C@H](N[C@@H](CCc1ccccc1)C(=O)O)C(=O)N1CCC[C@H]1C(=O)O
inactive: locus YAL021C, strain ccr4, stronger effect = lower value 1.01 | locus YAL026C, strain drs2, stronger effect = lower value 1.02 | locus YAL030W, strain snc1, stronger effect = lower value 0.978 | locus YBL061C, strain skt5, stronger effect = lower value 1.01 | locus YBR009C, strain hhf1, stronger effect = lower value 0.98 | locus YBR021W, strain FUR4, stronger effect = lower value 1.01 | locus YBR023C, strain chs3, stronger effect = lower value 0.998 | locus YBR171W, strain sec66, stronger effect = lower value 1.02 | locus YBR229C, strain ROT2, stronger effect = lower value 0.962 | locus YBR231C, strain swc5, stronger effect = lower value 1.01 | locus YBR279W, strain paf1, stronger effect = lower value 0.998 | locus YCL011C, strain gbp2, stronger effect = lower value 0.997 | locus YCL016C, strain dcc1, stronger effect = lower value 0.99 | locus YCL029C, strain bik1, stronger effect = lower value 0.992 | locus YCL069W, strain vba3, stronger effect = lower value 1.03 | locus YCR088W, strain abp1, stronger effect = lower value 1.03 | locus YDL005C, strain med2, stronger effect = lower value 1.03 | locus YDL035C, strain GPR1, stronger effect = lower value 0.995 | locus YDL040C, strain nat1, stronger effect = lower value 0.998 | locus YDL074C, strain BRE1, stronger effect = lower value 0.932 | locus YDL101C, strain DUN1, stronger effect = lower value 0.982 | locus YDL134C, strain PPH21, stronger effect = lower value 1 | locus YDL185W, strain tfp1, stronger effect = lower value 0.989 | locus YDL192W, strain arf1, stronger effect = lower value 0.992 | locus YDR001C, strain nth1, stronger effect = lower value 1.01 | locus YDR069C, strain doa4, stronger effect = lower value 0.935 | locus YDR101C, strain arx1, stronger effect = lower value 0.995 | locus YDR137W, strain rgp1, stronger effect = lower value 0.994 | locus YDR150W, strain NUM1, stronger effect = lower value 0.99 | locus YDR159W, strain sac3, stronger effect = lower value 0.923 | locus YDR162C, strain NBP2, stronger effect = lower value 0.994 | locus YDR195W, strain ref2 0.987 | locus YDR297W, strain sur2, stronger effect = lower value 0.979 | locus YDR318W, strain mcm21, stronger effect = lower value 1 | locus YDR334W, strain swr1, stronger effect = lower value 1.01 | locus YDR335W, strain msn5, stronger effect = lower value 0.972 | locus YDR388W, stronger effect = lower value 0.993 | locus YDR392W, strain spt3, stronger effect = lower value 1.01 | locus YDR502C, strain sam2, stronger effect = lower value 0.999 | locus YEL003W, strain gim4, stronger effect = lower value 1.02 | locus YEL037C, strain rad23, stronger effect = lower value 1.01 | locus YEL061C, strain CIN8 (second series), stronger effect = lower value 1.02 | locus YEL061C, strain CIN8, stronger effect = lower value 0.978 | locus YER015W, strain faa2, stronger effect = lower value 1 | locus YER016W, strain bim1, stronger effect = lower value 0.997 | locus YER110C, stronger effect = lower value 0.989 | locus YER111C, strain swi4, stronger effect = lower value 1.02 | locus YER155C, strain BEM2 (second series), stronger effect = lower value 0.994 | locus YER155C, strain BEM2, stronger effect = lower value 0.996 | locus YER167W, strain BCK2, stronger effect = lower value 0.989 | locus YFR010W, strain ubp6, stronger effect = lower value 1.01 | locus YGL078C, strain dbp3, stronger effect = lower value 1 | locus YGL086W, strain mad1, stronger effect = lower value 0.982 | locus YGL167C, strain pmr1, stronger effect = lower value 1.01 | locus YGL173C, strain kem1, stronger effect = lower value 1.04 | locus YGL227W, strain vid30, stronger effect = lower value 1.01 | locus YGL240W, strain doc1, stronger effect = lower value 0.92 | locus YGL248W, strain PDE1, stronger effect = lower value 0.966 | locus YGL253W, strain hxk2, stronger effect = lower value 0.971 | locus YGR135W, strain pre9, stronger effect = lower value 1.01 | locus YGR252W, strain gcn5, stronger effect = lower value 1.02 | locus YHR013C, strain ard1, stronger effect = lower value 1.01 | locus YHR027C, strain rpn1, stronger effect = lower value 0.985 | locus YHR030C, strain SLT2, stronger effect = lower value 0.996 and 1.03 | locus YHR079C, strain IRE1 (second series), stronger effect = lower value 0.999 | locus YHR079C, strain IRE1, stronger effect = lower value 1.05 | locus YHR094C, strain hxt1, stronger effect = lower value 0.995 | locus YHR129C, strain ARP1, stronger effect = lower value 0.997 | locus YHR142W, strain chs7, stronger effect = lower value 1.03 | locus YHR200W, strain rpn10, stronger effect = lower value 1 | locus YIL066C, strain RNR3, stronger effect = lower value 0.973 | locus YIL073C, strain SPO22, stronger effect = lower value 1.06 | locus YIL125W, strain kgd1, stronger effect = lower value 0.993 | locus YIR030C, strain dcg1, stronger effect = lower value 0.993 | locus YJL092W, strain hpr5, stronger effect = lower value 1.02 | locus YJL095W, strain BCK1 (second series), stronger effect = lower value 0.972 | locus YJL095W, strain BCK1, stronger effect = lower value 0.968 and 1.01 | locus YJL115W, strain asf1, stronger effect = lower value 1.01 | locus YJL129C, strain trk1, stronger effect = lower value 1.04 | locus YJL134W, strain LCB3, stronger effect = lower value 0.994 | locus YJL154C, strain vps35, stronger effect = lower value 1.03 | locus YJL164C, strain tpk1, stronger effect = lower value 1.02 | locus YJL166W, strain qcr8, stronger effect = lower value 0.989 | locus YJL168C, strain set2, stronger effect = lower value 0.995 | locus YJL187C, strain SWE1 (second series), stronger effect = lower value 0.971 | locus YJR043C, strain POL32, stronger effect = lower value 0.986 | locus YJR066W, strain TOR1, stronger effect = lower value 0.969 | locus YJR075W, strain HOC1, stronger effect = lower value 0.979

Reference: PubChem BioAssay AID1159580 (chemical genetic matrix, 2015)
